# Source: PMC4601081
# How the values were obtained:
# Assay in all cases: cross-link between two proteins; cross-linking mass spectrometry
# [1] = target: 26S proteasome regulatory subunit RPN5 (UniProt Q12250)
# [2] = target: 26S proteasome regulatory subunit RPN8 (UniProt Q08723)
# [3] = target: 26S proteasome regulatory subunit RPN3 (UniProt P40016)
# [4] = target: Ubiquitin C-terminal hydrolase RPN11 (UniProt P43588)
# [5] = target: 26S proteasome regulatory subunit RPN7 (UniProt Q06103)
# [6] = target: 26S proteasome regulatory subunit RPN6 (UniProt Q12377)
# Sequence of 26S proteasome regulatory subunit RPN6 (Q12377 whole entry): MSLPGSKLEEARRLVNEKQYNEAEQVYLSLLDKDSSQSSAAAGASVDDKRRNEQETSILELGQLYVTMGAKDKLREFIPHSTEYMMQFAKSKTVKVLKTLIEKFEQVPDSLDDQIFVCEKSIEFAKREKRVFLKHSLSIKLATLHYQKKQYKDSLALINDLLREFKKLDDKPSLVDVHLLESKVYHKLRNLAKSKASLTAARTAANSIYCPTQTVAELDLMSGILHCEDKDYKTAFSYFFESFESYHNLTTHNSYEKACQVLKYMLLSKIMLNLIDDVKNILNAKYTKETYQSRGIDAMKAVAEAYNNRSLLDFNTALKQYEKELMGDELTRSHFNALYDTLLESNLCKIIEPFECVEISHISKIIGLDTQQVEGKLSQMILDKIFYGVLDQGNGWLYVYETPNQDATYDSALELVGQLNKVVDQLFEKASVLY
# Sequence of 26S proteasome regulatory subunit RPN5 (Q12250 whole entry): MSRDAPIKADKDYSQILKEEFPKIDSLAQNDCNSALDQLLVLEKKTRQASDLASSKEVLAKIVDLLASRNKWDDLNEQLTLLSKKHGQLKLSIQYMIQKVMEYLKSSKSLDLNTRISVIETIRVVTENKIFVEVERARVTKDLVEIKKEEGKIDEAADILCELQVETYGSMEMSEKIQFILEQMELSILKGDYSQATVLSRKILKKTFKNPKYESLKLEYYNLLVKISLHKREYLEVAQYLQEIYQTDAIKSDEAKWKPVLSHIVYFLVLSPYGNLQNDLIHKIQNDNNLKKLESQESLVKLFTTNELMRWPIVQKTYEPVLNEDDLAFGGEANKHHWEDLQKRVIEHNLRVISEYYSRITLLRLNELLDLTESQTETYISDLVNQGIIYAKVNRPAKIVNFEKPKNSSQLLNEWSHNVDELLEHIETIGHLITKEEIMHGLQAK
# Sequence of 26S proteasome regulatory subunit RPN8 (Q08723 whole entry): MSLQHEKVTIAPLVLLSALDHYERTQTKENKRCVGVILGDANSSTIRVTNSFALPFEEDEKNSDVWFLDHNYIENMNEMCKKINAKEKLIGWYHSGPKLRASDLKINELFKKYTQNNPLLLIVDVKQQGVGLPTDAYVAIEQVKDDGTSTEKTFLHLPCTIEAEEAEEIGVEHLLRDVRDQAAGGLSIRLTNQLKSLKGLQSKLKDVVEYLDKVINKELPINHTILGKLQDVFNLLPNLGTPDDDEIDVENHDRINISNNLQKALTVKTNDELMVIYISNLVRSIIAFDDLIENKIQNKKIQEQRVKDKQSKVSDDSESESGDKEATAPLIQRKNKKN
# Sequence of 26S proteasome regulatory subunit RPN7 (Q06103 whole entry): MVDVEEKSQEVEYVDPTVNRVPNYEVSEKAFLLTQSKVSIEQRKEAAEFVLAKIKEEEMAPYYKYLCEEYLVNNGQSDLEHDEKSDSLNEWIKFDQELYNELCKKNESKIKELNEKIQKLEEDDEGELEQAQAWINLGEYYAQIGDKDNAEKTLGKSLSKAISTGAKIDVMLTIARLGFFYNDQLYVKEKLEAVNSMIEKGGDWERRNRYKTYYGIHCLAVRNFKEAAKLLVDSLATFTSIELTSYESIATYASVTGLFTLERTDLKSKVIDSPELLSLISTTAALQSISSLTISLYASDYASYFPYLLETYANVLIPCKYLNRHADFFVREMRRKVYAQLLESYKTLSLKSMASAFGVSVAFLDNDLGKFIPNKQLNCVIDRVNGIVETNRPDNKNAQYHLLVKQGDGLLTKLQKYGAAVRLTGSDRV
# Sequence of Ubiquitin C-terminal hydrolase RPN11 (P43588 whole entry): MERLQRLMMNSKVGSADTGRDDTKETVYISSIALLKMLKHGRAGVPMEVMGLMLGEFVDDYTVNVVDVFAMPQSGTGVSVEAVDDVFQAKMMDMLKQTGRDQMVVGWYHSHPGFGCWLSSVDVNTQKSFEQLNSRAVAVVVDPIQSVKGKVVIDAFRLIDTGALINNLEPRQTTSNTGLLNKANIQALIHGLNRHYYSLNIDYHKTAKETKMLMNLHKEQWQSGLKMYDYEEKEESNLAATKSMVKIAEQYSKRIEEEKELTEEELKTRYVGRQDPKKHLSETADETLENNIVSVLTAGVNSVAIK
# Sequence of 26S proteasome regulatory subunit RPN3 (P40016 whole entry): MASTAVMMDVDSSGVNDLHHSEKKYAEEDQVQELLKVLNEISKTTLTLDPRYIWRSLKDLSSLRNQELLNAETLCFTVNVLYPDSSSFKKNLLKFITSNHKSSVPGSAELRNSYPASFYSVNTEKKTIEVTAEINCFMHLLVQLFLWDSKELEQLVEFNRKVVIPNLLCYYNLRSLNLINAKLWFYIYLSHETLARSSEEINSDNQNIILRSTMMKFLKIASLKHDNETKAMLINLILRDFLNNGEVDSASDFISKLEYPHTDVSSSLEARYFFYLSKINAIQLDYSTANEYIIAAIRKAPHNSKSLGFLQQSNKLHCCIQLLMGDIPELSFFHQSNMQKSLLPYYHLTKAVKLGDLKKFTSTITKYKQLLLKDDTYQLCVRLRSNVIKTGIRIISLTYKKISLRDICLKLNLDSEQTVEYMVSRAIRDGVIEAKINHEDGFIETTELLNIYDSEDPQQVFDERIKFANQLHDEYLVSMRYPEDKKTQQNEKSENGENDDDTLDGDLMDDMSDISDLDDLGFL
substance,measurement,setting,value
"26S proteasome regulatory subunit RPN9, Q04062",listed as a hit,[1],yes
same,listed as a hit,[2],yes
"26S proteasome complex subunit SEM1, O94742",listed as a hit,[3],yes
same,listed as a hit,[2],yes
same,listed as a hit,[4],yes
"26S proteasome regulatory subunit RPN3, P40016",listed as a hit,[5],yes
same,listed as a hit,[2],yes
same,listed as a hit,[4],yes
"26S proteasome regulatory subunit RPN5, Q12250",listed as a hit,[6],yes
"26S proteasome regulatory subunit RPN7, Q06103",listed as a hit,[1],yes
same,listed as a hit,[6],yes
same,listed as a hit,[2],yes
"26S proteasome regulatory subunit RPN8, Q08723",listed as a hit,[1],yes
same,listed as a hit,[6],yes
"Ubiquitin C-terminal hydrolase RPN11, P43588",listed as a hit,[1],yes
same,listed as a hit,[6],yes
same,listed as a hit,[5],yes
